According to PubChem BioAssay AID504456 (NMMLSC, 2011):
Some of the results follow. Calls of active or inactive are those of the source.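 Rule for the calls: active = growth rating at most 1 for wild type yeast while the TORC1 bypass strain still grows fully, rated 3; inactive = the rest.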

Experiment: rapamycin-like growth block in BY4741 yeast – BY4741 wild type, TORC1 bypass strain, mechanism study for yeast TOR pathway GFP screen (AID 504456)
Details: S. cerevisiae BY4741 spot growth rating, 48-72 h, at 30 µM
[1] = TORC1 bypass strain growth rating

Structure (SMILES)	growth rating (0-3) [1]	growth rating (0-3) (stronger effect = lower value)
Cc1ccc(-c2nn(C(C)(C)C)c3ncnc(N)c23)cc1	3	3 (inactive)
CN(C)CCCNc1nc(N)c([N+](=O)[O-])c(Nc2cccc(F)c2)n1	3	3 (inactive)
